From PubChem
Shown are actives, neighbours in structure and some others; about 10% of the full set was active somewhere.
JMJD2A Tudor = blocks the human JMJD2A Tudor domain; Potency, µM (titrated, usually from 114 µM), usual class: inhibitors; AID 504339; O75164; AlphaScreen JMJD2A-Tudor / H3K4me3 peptide binding; 390,000 compounds, 4.4% hits; note: nearly all actives have a fitted effect of over 50% in size
L3MBTL1 block = L3MBTL1 (human) inhibition; Q9Y468; Potency, µM (series often up to 57.1 µM), hits mostly inhibitors; 230,000 compounds, 0.66% hits; AlphaScreen L3MBTL1–H3K9me1 peptide binding; note: nearly all actives have a fitted effect of over 60% in size
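Displacement of a biotinylated histone H3(1-15) peptide monomethylated at Lys9 (75 nM) from L3MBTL1 (50 nM) was measured by AlphaScreen after a 30 min room-temperature compound incubation; cefsulodin titration served as intraplate control.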
HP1b chromo inh = inhibitors of HP1-beta chromodomain binding to methylated histone tails; P83916; AlphaScreen HP1-beta / biotin-H3K9me3 peptide binding; Potency, µM (highest dose often 114 µM), usual class: inhibitors; 390,000 compounds, 0.56% hits; AID 540317; note: nearly all actives have a fitted effect of over 70% in size
Target sequence (P83916 whole entry, looked up): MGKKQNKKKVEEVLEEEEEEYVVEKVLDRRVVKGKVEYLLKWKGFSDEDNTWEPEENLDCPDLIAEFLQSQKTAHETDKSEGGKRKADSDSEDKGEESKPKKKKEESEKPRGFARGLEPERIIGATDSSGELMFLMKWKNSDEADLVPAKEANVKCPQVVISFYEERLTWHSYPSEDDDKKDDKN
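HP1-beta protein (50 nM final) preincubated 30 min at room temperature with biotinylated H3(1-18)K9me3 peptide (50 nM) in PBS pH 7.4, 0.01% Tween-20, then compound added for 30 min. AlphaScreen streptavidin donor/nickel chelate acceptor beads (10 ug/mL final), 30 min dark, luminescence read.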
BAZ2B inh = blocks human BAZ2B; AlphaScreen BAZ2B-H3K14Ac peptide displacement; 360,000 compounds, 4.4% hits; Q9UIF8; Potency, µM (highest dose often 114 µM), hits mostly inhibitors; note: nearly all actives have a fitted effect of over 60% in size
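In this displacement format the biotinylated H3(5-23) peptide acetylated at Lys14 serves as ligand at 50 nM, with BAZ2B at 50 nM in PBS pH 7.4 containing 0.01% Tween-20. Donor and acceptor beads are 10 ug/mL final.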
G9a inh = G9a (human) methyltransferase inhibition | Q96KQ7 | G9a H3K9 monomethylation, AlphaScreen, 2 h | Potency, µM (doses to about 102 µM), actives largely listed as inhibitors | 350,000 compounds, 8.8% hits; note: nearly all actives have a fitted effect of over 75% in size
Target sequence (Q96KQ7 913-1193 limits assumed): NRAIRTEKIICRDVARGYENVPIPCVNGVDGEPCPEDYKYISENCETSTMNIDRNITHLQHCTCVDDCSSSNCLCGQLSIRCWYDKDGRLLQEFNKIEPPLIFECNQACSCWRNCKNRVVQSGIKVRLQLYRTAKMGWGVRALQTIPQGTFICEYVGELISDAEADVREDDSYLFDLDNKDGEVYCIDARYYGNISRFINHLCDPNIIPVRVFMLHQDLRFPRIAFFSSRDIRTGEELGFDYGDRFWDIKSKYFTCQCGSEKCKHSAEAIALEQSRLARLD
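AlphaScreen read-out: biotin-H3K9 peptide (500 nM) methylation by 20 nM enzyme with 20 uM SAM, 2 h at room temperature after 15 min compound preincubation; anti-monomethyl H3K9 antibody plus donor/acceptor beads, 10 min dark.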
GLS inhibitor = inhibitors of human glutaminase (GLS); O94925; GLS enzymatic activity, qHTS titration; Potency, µM (doses to about 45.5 µM), hits mostly inhibitors; 410,000 compounds, 0.21% hits
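Enzyme dispensed in phosphate buffer (45 mM, pH 8.2, 0.02% Tween-20), compounds pinned in, then 1 mM L-glutamine solution and the glutamate oxidase–HRP–Amplex Red mix added; fluorescence read immediately and again after 30 min at room temperature.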
Of the large screens only hits and unclear results are named; the others gave an inactive call. Calls come from the whole dose curve; as a rule, active = well fitted curve in the direction sought with a large enough effect; inconclusive = small, poorly fitted or top-dose-only effect, or another doubt; inactive = no such curve, though single readings can be large; an effect the other way counts as inactive or inconclusive.

Cc1cccc(C(=O)N2CCCC(N3CCN(c4ccccc4)CC3)C2)n1 (stereo not given)	none (no result: L3MBTL1 block)
COc1ccc(/C=C2\SC(=O)N(CCCC(=O)Nc3ccc(C(=O)O)cc3)C2=O)cc1OC	none (no result: L3MBTL1 block)
CCCOc1cccc(C2C(C(=O)c3cccs3)=C(O)C(=O)N2CCN2CCOCC2)c1 (stereo not given)	BAZ2B inh inconclusive, G9a inh 79µM (no result: L3MBTL1 block)
CCCn1c(SCC(=O)N2CCCCC2)nnc1C(C)C	JMJD2A Tudor 25µM, HP1b chromo inh inconclusive (no result: G9a inh)
Cc1cc(C)cc(NC(=O)CSc2oc(-c3cccs3)nc2S(=O)(=O)c2ccc(Br)cc2)c1	none (no result: L3MBTL1 block)
Cc1ccc(-c2cc(C(=O)Nc3ccc(S(=O)(=O)Nc4nc(C)cc(C)n4)cc3)c3ccccc3n2)cc1	HP1b chromo inh inconclusive, BAZ2B inh inconclusive, G9a inh 50µM
Cc1c(Cl)cccc1NC(=O)Cn1c(=O)n(Cc2nc(-c3ccccc3)no2)c(=O)c2cc3c(cc21)OCO3	none (no result: L3MBTL1 block)
CN(C)c1ccc(NC(=O)CSc2nnc(-c3cccs3)n2Cc2ccco2)cc1	JMJD2A Tudor 40µM, HP1b chromo inh inconclusive, BAZ2B inh 45µM, G9a inh 10µM (no result: L3MBTL1 block)
O=C(/C=C/c1ccc2ccccc2n1)c1cc(Cl)ccc1O	JMJD2A Tudor inconclusive, BAZ2B inh 71µM (no result: L3MBTL1 block)
Cc1nc(NC(=O)c2ccccc2)sc1-c1csc(Nc2ccc(C(=O)O)cc2)n1	JMJD2A Tudor 22µM, HP1b chromo inh 40µM, BAZ2B inh 10µM (no result: L3MBTL1 block, G9a inh)
Cc1ccn2c(c1)nc(=O)c1cc(S(=O)(=O)N3CCC(C)CC3)c(Cl)cc12	none (no result: L3MBTL1 block)
Cc1cccc(C)c1NC(=O)C1(N(Cc2ccco2)C(=O)CC2NC(=O)NC2=O)CCCCC1 (stereo not given)	none (no result: L3MBTL1 block)
COc1cc(C2Nc3cccc4cccc(c34)N2)ccc1O	JMJD2A Tudor 50µM, HP1b chromo inh inconclusive, BAZ2B inh inconclusive, G9a inh 8.9µM, GLS inhibitor 11µM
COc1ccc(N2CC(c3nc(-c4ccccc4C)no3)CC2=O)cc1Cl (stereo not given)	none (no result: L3MBTL1 block)
O=C(NC(=S)Nc1ccccc1[N+](=O)[O-])c1cncc(Br)c1	G9a inh 45µM
CC(/C=C1\SC(=S)N(CCC(=O)Nc2ccc(O)cc2)C1=O)=C\c1ccccc1	JMJD2A Tudor inconclusive (no result: L3MBTL1 block)
Cc1ccc(-c2noc(CCC(=O)Nc3ccc(F)cc3Cl)n2)cc1	none (no result: L3MBTL1 block)
Cn1cccc1C(=O)N1CCC[C@@]2(CCN(C(c3ccccc3)c3ccccc3)C2)C1	none (no result: JMJD2A Tudor, L3MBTL1 block, HP1b chromo inh, BAZ2B inh, GLS inhibitor)
Cc1ccc(SC2=C(Sc3ccc(C)cc3)C(=O)c3ccccc3C2=O)cc1	JMJD2A Tudor 3.5µM, L3MBTL1 block inconclusive, HP1b chromo inh 3.5µM, BAZ2B inh 3.5µM, G9a inh 2.8µM
CC(C)(C)CC(=O)NCC(c1ccc2c(c1)OCO2)N1CCOCC1 (stereo not given)	none (no result: L3MBTL1 block)
COc1ccc(-c2cn3c(C)c(C(=O)Nc4ccncc4)sc3n2)cc1	G9a inh 13µM (no result: L3MBTL1 block)
CN(C)c1ccc(C=C2C=Cc3ccccc32)cc1	JMJD2A Tudor 14.1µM, HP1b chromo inh inconclusive (no result: L3MBTL1 block, BAZ2B inh, G9a inh)
COc1ccc(C(=O)Nc2ccc(S(=O)(=O)NC(C)=O)cc2)cc1[N+](=O)[O-]	G9a inh 50µM
COCCNC(=S)N(CCc1c(C)[nH]c2ccc(F)cc12)Cc1cccs1	JMJD2A Tudor inconclusive, G9a inh inconclusive (no result: L3MBTL1 block, BAZ2B inh)
CC(=O)OCC(=O)[C@@]1(O)CCC2C3CCC4=CC(=O)C=CC4(C)C3C(O)C[C@]21C (stereo not given in full)	none (no result: JMJD2A Tudor, L3MBTL1 block, HP1b chromo inh, BAZ2B inh)
COc1ccccc1-c1nn2c(C3COc4ccccc4O3)nnc2s1 (stereo not given)	G9a inh 3.5µM (no result: GLS inhibitor)
CCOc1ccc(N2C(=O)CC(Sc3n[nH]c(-c4ccccc4)n3)C2=O)cc1 (stereo not given)	JMJD2A Tudor 4.5µM, HP1b chromo inh inconclusive
CSc1ccc(C2Nc3ccccc3-c3cc(C)nn32)cc1 (stereo not given)	none
Cc1nc(NC(=O)CCc2ccccc2)sc1C	HP1b chromo inh inconclusive, BAZ2B inh inconclusive, G9a inh 10µM
